Laboratory results from the supplement of paper PMC10849652.
Of roughly 7,900 targets only a part is listed; those with a hit were picked by preference. About 0.6% of all pairs of compound and target were hits. Unmarked numbers belong to inactive results.

Columns and labels:
Test in all cases: log2 fold change, soluble protein after heating vs DMSO (PISA); higher = thermal stabilisation; K562 cells, 10 uM, 30 min; active = over 0.2 and 3.5 SD of the protein, either way, in both replicates (recomputed)
filanesib = compound: CON(C)C(=O)N1N=C(c2cc(F)ccc2F)S[C@@]1(CCCN)c1ccccc1 [filanesib]
Summary of the method: (§1)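 Quantification of soluble protein used TMTpro 16plex LC-MS/MS, with channel sums equalised. Samples were the supernatant after 21,000xg for 90 min of pooled aliquots from K562 cells (2×10^6 cells/mL) treated with 10 μM compound for 30 min, heated for 3 min over 48°C-58°C, and extracted in PBS with 0.5% NP-40 at 4°C. Values, from duplicates, describe thermal stability against control samples on a log2 fold-change scale.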

zotarolimus = compound: CO[C@H]1C[C@@H]2CC[C@@H](C)[C@@](O)(O2)C(=O)C(=O)N2CCCC[C@H]2C(=O)O[C@H]([C@H](C)C[C@@H]2CC[C@H](n3cnnn3)[C@H](OC)C2)CC(=O)[C@H](C)/C=C(\C)[C@@H](O)[C@@H](OC)C(=O)[C@H](C)C[C@H](C)/C=C/C=C/C=C/1C [zotarolimus]
Summary of the method: as §1

idasanutlin = compound: COc1cc(C(=O)O)ccc1NC(=O)[C@@H]1N[C@@H](CC(C)(C)C)[C@](C#N)(c2ccc(Cl)cc2F)[C@H]1c1cccc(Cl)c1F [idasanutlin]
Summary of the method: as §1

alisertib = compound: COc1cc(Nc2ncc3c(n2)-c2ccc(Cl)cc2C(c2c(F)cccc2OC)=NC3)ccc1C(=O)O [alisertib]
Summary of the method: as §1

[1] = compound: COc1cc2nc(-c3cc(F)ccc3O)nc(N[C@@H]3CNC[C@H]3C(C)(C)O)c2cc1OC
Summary of the method: as §1

gefitinib = compound: COc1cc2ncnc(Nc3ccc(F)c(Cl)c3)c2cc1OCCCN1CCOCC1 [gefitinib]
Summary of the method: as §1

[2] = compound: COc1cccc2cc(-c3nc([C@H]4CC[C@H](C(=O)O)CC4)n4ncnc(N)c34)[nH]c12
Summary of the method: as §1

lapatinib = compound: CS(=O)(=O)CCNCc1ccc(-c2ccc3ncnc(Nc4ccc(OCc5cccc(F)c5)c(Cl)c4)c3c2)o1 [lapatinib]
Summary of the method: as §1

pictilisib = compound: CS(=O)(=O)N1CCN(Cc2cc3nc(-c4cccc5[nH]ncc45)nc(N4CCOCC4)c3s2)CC1 [pictilisib]
Summary of the method: as §1

[3] = compound: CS(=O)(=O)c1ccc(-c2cnc(N)c(C(=O)Nc3ccccc3)n2)cc1
Summary of the method: as §1

[4] = compound: C[C@H](C1=CC=C(C=C1)C(=O)NC2=C3C=CNC3=NC=C2)N
Summary of the method: as §1

duvelisib = compound: C[C@H](Nc1ncnc2nc[nH]c12)c1cc2cccc(Cl)c2c(=O)n1-c1ccccc1 [duvelisib]
Summary of the method: as §1

gandotinib = compound: Cc1cc(Nc2cc(CN3CCOCC3)c3nc(C)c(Cc4ccc(Cl)cc4F)n3n2)n[nH]1 [gandotinib]
Summary of the method: as §1

tozasertib = compound: Cc1cc(Nc2cc(N3CCN(C)CC3)nc(Sc3ccc(NC(=O)C4CC4)cc3)n2)n[nH]1 [tozasertib]
Summary of the method: as §1

[5] = compound: Cc1cc(SCc2sc(-c3ccc(C(F)(F)F)cc3)nc2C)ccc1OCC(=O)O
Summary of the method: as §1

ispinesib = compound: Cc1ccc(C(=O)N(CCCN)[C@@H](c2nc3cc(Cl)ccc3c(=O)n2Cc2ccccc2)C(C)C)cc1 [ispinesib]
Summary of the method: as §1

[6] = compound: C[C@@H]1COCCN1C2=NC(=NC(=C2)C3(CC3)S(=O)(=O)C)C4=C5C=CNC5=CC=C4
Summary of the method: as §1

[7] = compound: COC1=CC=C(C=C1)CN2C=CC3=C2C=C(C=C3)C(=O)NO
Summary of the method: as §1

crizotinib = compound: C[C@@H](Oc1cc(-c2cnn(C3CCNCC3)c2)cnc1N)c1c(Cl)ccc(F)c1Cl [crizotinib]
Summary of the method: as §1

doramapimod = compound: Cc1ccc(-n2nc(C(C)(C)C)cc2NC(=O)Nc2ccc(OCCN3CCOCC3)c3ccccc23)cc1 [doramapimod]
Summary of the method: as §1

Sequence of UniProt Q02086 (Q02086 whole entry, looked up): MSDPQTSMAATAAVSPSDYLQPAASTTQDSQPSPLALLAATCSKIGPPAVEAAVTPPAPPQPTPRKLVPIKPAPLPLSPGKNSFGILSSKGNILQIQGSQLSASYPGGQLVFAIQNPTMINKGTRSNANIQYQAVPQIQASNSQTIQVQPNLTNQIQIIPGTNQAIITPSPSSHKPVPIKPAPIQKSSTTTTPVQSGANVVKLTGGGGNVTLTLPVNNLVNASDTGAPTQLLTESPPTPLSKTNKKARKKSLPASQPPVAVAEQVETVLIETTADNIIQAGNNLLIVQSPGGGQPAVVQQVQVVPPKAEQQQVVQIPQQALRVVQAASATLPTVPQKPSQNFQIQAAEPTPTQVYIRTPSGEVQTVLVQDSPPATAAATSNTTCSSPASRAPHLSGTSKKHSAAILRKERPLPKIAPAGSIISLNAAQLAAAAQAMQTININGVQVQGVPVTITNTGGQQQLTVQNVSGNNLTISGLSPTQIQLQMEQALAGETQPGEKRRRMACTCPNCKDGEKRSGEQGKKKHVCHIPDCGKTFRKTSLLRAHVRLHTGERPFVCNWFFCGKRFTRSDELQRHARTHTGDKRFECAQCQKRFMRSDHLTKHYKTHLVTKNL
Sequence of UniProt Q9H5L6 (Q9H5L6 whole entry, looked up): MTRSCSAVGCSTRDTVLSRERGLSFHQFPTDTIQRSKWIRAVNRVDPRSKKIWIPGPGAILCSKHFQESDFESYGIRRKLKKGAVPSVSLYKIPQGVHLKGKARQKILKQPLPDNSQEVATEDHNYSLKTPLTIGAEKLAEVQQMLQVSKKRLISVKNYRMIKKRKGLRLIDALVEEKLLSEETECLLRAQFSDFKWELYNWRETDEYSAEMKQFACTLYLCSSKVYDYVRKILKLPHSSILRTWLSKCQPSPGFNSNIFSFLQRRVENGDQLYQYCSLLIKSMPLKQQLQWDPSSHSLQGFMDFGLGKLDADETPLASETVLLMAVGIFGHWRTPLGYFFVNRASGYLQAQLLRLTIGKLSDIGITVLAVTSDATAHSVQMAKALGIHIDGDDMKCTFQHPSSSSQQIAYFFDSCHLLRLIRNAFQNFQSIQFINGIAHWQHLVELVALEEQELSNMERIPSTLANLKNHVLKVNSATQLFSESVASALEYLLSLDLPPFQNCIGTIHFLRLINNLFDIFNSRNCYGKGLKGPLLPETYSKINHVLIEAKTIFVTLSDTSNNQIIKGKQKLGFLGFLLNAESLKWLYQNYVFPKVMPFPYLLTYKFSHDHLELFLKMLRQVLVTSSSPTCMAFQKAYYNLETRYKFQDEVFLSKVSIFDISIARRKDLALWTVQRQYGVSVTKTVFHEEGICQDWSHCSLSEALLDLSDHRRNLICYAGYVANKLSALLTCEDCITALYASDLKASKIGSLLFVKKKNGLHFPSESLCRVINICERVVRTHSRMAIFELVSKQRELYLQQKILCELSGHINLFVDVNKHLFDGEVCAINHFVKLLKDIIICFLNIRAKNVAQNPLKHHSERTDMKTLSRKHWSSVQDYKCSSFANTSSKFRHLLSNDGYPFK
Sequence of UniProt Q5JUR7 (Q5JUR7 whole entry, looked up): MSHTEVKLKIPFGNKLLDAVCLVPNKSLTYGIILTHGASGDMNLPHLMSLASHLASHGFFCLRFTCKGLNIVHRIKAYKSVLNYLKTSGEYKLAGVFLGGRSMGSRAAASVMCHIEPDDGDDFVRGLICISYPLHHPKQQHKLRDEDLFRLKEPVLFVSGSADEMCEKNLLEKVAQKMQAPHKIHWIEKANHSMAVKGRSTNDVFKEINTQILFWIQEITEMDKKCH
Sequence of UniProt Q08AE8 (Q08AE8 whole entry, looked up): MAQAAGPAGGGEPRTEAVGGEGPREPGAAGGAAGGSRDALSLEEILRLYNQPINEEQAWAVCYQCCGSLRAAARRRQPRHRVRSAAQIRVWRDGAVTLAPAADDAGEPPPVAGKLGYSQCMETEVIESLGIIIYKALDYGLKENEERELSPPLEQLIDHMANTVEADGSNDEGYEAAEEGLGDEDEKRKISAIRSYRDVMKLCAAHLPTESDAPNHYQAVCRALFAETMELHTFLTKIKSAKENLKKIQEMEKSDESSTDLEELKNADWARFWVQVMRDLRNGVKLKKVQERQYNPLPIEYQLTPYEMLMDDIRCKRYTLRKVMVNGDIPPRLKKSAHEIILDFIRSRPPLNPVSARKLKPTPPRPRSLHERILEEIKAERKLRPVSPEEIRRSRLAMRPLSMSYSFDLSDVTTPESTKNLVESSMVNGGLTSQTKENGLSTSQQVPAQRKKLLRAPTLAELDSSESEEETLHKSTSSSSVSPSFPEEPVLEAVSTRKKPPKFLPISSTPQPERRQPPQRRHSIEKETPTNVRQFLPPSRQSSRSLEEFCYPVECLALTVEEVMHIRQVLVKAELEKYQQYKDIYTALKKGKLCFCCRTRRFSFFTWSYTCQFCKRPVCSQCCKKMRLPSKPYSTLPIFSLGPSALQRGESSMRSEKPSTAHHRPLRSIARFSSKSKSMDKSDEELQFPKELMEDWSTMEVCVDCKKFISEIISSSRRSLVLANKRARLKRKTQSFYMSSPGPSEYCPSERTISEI
Sequence of UniProt Q9Y5J6 (Q9Y5J6 whole entry, looked up): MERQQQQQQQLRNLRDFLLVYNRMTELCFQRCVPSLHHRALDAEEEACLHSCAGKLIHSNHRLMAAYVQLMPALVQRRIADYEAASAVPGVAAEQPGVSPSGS
Sequence of UniProt Q13428 (Q13428 whole entry, looked up): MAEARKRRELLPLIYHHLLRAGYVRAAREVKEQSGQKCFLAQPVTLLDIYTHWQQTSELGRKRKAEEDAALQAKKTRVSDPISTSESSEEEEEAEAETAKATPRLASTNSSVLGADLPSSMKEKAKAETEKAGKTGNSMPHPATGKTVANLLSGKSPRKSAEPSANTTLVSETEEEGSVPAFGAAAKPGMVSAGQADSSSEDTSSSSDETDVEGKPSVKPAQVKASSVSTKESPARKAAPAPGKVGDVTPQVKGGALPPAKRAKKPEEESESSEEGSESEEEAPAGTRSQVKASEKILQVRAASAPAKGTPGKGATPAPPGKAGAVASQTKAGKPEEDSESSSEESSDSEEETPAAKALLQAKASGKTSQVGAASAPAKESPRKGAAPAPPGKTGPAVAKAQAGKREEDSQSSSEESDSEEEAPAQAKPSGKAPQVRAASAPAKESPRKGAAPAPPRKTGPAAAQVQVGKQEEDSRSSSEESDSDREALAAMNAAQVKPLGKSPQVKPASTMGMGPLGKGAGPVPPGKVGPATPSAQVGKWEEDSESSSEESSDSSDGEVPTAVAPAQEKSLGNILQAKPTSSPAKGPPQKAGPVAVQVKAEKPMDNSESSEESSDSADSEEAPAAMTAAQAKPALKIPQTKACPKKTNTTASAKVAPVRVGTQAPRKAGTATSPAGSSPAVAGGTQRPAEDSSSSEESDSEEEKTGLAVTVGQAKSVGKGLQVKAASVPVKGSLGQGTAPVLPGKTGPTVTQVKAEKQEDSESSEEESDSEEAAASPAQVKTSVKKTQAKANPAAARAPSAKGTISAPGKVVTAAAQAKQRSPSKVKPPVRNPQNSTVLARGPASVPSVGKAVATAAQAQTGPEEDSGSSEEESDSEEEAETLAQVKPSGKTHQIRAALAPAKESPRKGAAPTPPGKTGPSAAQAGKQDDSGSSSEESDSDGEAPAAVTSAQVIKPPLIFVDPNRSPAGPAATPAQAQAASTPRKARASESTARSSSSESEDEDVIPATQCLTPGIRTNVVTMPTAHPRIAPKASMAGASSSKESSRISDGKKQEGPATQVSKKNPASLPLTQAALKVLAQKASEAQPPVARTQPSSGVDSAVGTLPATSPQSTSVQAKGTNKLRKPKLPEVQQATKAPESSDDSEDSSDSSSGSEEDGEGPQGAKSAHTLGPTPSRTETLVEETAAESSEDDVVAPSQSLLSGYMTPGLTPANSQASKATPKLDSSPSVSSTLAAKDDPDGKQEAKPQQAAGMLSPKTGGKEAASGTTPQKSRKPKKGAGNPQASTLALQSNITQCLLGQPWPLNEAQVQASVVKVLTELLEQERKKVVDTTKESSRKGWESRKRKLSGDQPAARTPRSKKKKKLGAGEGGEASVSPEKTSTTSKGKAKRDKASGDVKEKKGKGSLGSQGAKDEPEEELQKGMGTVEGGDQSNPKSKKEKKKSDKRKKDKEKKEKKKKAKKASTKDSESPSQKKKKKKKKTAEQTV
Sequence of UniProt Q9Y6J9 (Q9Y6J9 whole entry, looked up): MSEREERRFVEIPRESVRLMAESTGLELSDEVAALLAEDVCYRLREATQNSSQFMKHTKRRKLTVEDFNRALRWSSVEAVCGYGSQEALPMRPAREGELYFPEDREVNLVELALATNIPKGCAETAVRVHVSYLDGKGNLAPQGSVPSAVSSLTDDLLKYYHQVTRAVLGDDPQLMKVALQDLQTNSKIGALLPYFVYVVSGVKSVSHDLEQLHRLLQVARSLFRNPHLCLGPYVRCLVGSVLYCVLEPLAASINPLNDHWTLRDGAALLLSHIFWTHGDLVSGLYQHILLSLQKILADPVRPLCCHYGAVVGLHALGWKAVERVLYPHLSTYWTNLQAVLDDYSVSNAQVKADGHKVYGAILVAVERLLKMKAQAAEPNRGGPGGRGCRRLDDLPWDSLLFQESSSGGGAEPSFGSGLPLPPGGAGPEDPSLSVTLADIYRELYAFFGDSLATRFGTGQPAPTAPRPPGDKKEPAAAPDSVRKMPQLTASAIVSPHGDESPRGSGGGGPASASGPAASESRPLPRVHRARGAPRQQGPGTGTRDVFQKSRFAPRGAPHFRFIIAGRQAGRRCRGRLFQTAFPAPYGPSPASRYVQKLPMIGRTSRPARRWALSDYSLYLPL

| Target | log2 fold change (filanesib) | log2 fold change (zotarolimus) | log2 fold change (idasanutlin) | log2 fold change (alisertib) | log2 fold change [1] | log2 fold change (gefitinib) | log2 fold change [2] | log2 fold change (lapatinib) | log2 fold change (pictilisib) | log2 fold change [3] | log2 fold change [4] | log2 fold change (duvelisib) | log2 fold change (gandotinib) | log2 fold change (tozasertib) | log2 fold change [5] | log2 fold change (ispinesib) | log2 fold change [6] | log2 fold change [7] | log2 fold change (crizotinib) | log2 fold change (doramapimod) |
| --- | --- | --- | --- | --- | --- | --- | --- | --- | --- | --- | --- | --- | --- | --- | --- | --- | --- | --- | --- | --- |
| TAF6L (UniProt Q9Y6J9) | 0.177 | 0.049 | 0.001 | -0.13 | 0.166 | 0.054 | 0.038 | -0.133 | 0.166 | -0.035 | 0.058 | 0.246 | -0.08 | 0.115 | -0.121 | -0.045 | – | – | – | – |
| TCOF1 isoform 3 (UniProt Q13428) | -0.152 | – | – | – | – | – | – | – | 0.188 | -0.103 | – | – | -0.166 | 0.073 | – | -0.185 | 0.542 | – | – | – |
| THAP9 (UniProt Q9H5L6) | – | -0.139 | 0.008 | -0.068 | – | -0.142 | 0.011 | – | – | – | -0.105 | 0.168 | – | – | -0.245 | -0.21 | – | 0.434 | -0.004 | 0.041 |
| SP2 (UniProt Q02086) | 0.012 | – | 0.277 | – | – | – | – | – | – | -0.14 | – | -0.08 | – | – | 0.125 | – | – | -0.319 | 0.083 | -0.06 |
| TACC2 (UniProt O95359) | -0.107 | -0.003 | -0.042 | 0.1 | 0.01 | -0.027 | 0.011 | 0.011 | 0.046 | -0.045 | -0.013 | 0.058 | -0.154 | 0.056 | -0.005 | 0.145 | – | – | – | – |
| SSBP4 (UniProt U3KPY3) | – | – | – | 0.023 | – | – | 0.212 | – | – | – | – | – | – | – | – | – | – | – | – | – |
| SPIRE1 (UniProt Q08AE8) | – | -0.051 | -0.023 | -0.033 | – | -0.013 | 0.049 | – | 0.188 | – | 0.087 | – | 0.344 | -0.052 | – | -0.073 | -0.324 | -0.509 (active) | -0.105 | 0.096 |
| SYK (UniProt P43405) | – | 0.066 | 0.25 | – | 0.204 | – | – | 0.06 | – | – | 0.053 | 0.13 | – | 0.031 | 0.405 | -0.216 | -0.093 | 0.085 | – | 0.179 |
| TEX30 (UniProt Q5JUR7) | – | 0.031 | -0.02 | 0.029 | 0.07 | -0.079 | 0.031 | -0.029 | 0.057 | – | 0.044 | 0.031 | -0.292 | 0.045 | 0.067 | -0.295 | 0.073 | -0.063 | -0.206 | 0.059 |
| TIMM10B (UniProt Q9Y5J6) | -0.068 | 0.023 | 0.009 | -0.205 | 0.048 | 0.022 | 0.143 | -0.248 | -0.126 | 0.107 | 0.031 | 0.308 | 0.087 | -0.114 | -0.161 | 0.077 | 0.129 | – | – | – |
| TAOK2 (UniProt Q9UL54) | – | – | – | 0.107 | -0.02 | -0.095 | 0.003 | 0.022 | 0.003 | – | – | – | -0.045 | -0.02 | – | 0.035 | -0.108 | 0.189 | 0.157 | -0.036 |
| TM7SF2 (UniProt O76062) | -0.142 | -0.018 | – | – | -0.143 | 0.059 | – | 0 | – | -0.044 | 0.028 | -0.075 | – | – | 0.028 | -0.451 | – | – | – | – |
| SSB (UniProt E7ERC4) | – | – | – | 0.494 | – | – | -0.37 | – | -0.086 | – | – | 0.399 | -0.352 | – | 0.337 | – | – | – | – | – |
